Assay results from PubChem BioAssay AID1159580 (chemical genetic matrix, 2015).
Out of some 5,500 compounds screened, about 2,000 (36%) were called active. Roughly 18% stayed inconclusive and do not appear here. Some of the results follow. Unmarked numbers belong to inactive results. Cut-off read from the data, not from the text of the source: active = normalized growth mostly below about 0.91 (no sharp cut-off); inconclusive = no clear call, values can overlap the other calls; inactive = mostly above about 0.92.

Experiment: chemical genetic growth profiling, strain panel (AID 1159580);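 note: tested at 20 µM; growth read once vehicle control cultures reached saturation at 30 °C; 1 = growth at the plate median or of vehicle wells; lower values mean less growth of the strain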
Details: growth OD
[1] = S. cerevisiae deletion strains, locus YDL101C, strain DUN1, active compounds read low
[2] = S. cerevisiae deletion strains, locus YHR030C, strain SLT2, active compounds read low

Cc1c(Cl)cccc1N=C1SCC(=O)N1Cc1ccco1
normalized growth (S. cerevisiae deletion strains, locus YAR019C, strain CDC15, active compounds read low): 0.981
normalized growth (S. cerevisiae deletion strains, locus YBL105C, strain PKC1, active compounds read low): 0.973
normalized growth (S. cerevisiae deletion strains, locus YBR135W, strain CKS1, active compounds read low): 0.972
normalized growth (S. cerevisiae deletion strains, locus YBR136W, strain MEC1, active compounds read low): 0.981
normalized growth (S. cerevisiae deletion strains, locus YBR160W, strain CDC28, active compounds read low): 0.971
normalized growth (S. cerevisiae deletion strains, locus YDL017W, strain CDC7, active compounds read low): 0.974
normalized growth (S. cerevisiae deletion strains, locus YDL028C, strain MPS1, active compounds read low): 0.977
normalized growth [1]: 0.979
normalized growth (S. cerevisiae deletion strains, locus YDL108W, strain KIN28, active compounds read low): 0.972
normalized growth (S. cerevisiae deletion strains, locus YDL132W, strain cdc53, active compounds read low): 0.978
normalized growth (S. cerevisiae deletion strains, locus YDL214C, strain PRR2, active compounds read low): 0.905
normalized growth (S. cerevisiae deletion strains, locus YDR052C, strain DBF4, active compounds read low): 0.986
normalized growth (S. cerevisiae deletion strains, locus YDR054C, strain cdc34, active compounds read low): 0.96
normalized growth (S. cerevisiae deletion strains, locus YDR226W, strain ADK1, active compounds read low): 0.98
normalized growth (S. cerevisiae deletion strains, locus YDR477W, strain SNF1, active compounds read low): 0.918
normalized growth (S. cerevisiae deletion strains, locus YER123W, strain YCK3, active compounds read low): 0.884
normalized growth (S. cerevisiae deletion strains, locus YER133W, strain GLC7, active compounds read low): 0.915
normalized growth (S. cerevisiae deletion strains, locus YFL009W, strain cdc4, active compounds read low): 0.969
normalized growth (S. cerevisiae deletion strains, locus YFL029C, strain CAK1, active compounds read low): 0.971
normalized growth (S. cerevisiae deletion strains, locus YFR003C, strain YPI1, active compounds read low): 0.969
normalized growth (S. cerevisiae deletion strains, locus YFR019W, strain FAB1, active compounds read low): 0.918
normalized growth (S. cerevisiae deletion strains, locus YFR028C, strain CDC14, active compounds read low): 0.964
normalized growth (S. cerevisiae deletion strains, locus YGR040W, strain KSS1, active compounds read low): 0.912
normalized growth (S. cerevisiae deletion strains, locus YGR052W, strain FMP48, active compounds read low): 1
normalized growth (S. cerevisiae deletion strains, locus YGR092W, strain DBF2, active compounds read low): 0.943
normalized growth [2]: 0.758 (active)
normalized growth (S. cerevisiae deletion strains, locus YHR079C, strain IRE1, active compounds read low): 0.888
normalized growth (S. cerevisiae deletion strains, locus YHR082C, strain KSP1, active compounds read low): 0.942
normalized growth (S. cerevisiae deletion strains, locus YHR205W, strain SCH9, active compounds read low): 0.896
normalized growth (S. cerevisiae deletion strains, locus YIL147C, strain SLN1, active compounds read low): 0.975
normalized growth (S. cerevisiae deletion strains, locus YJL095W, strain BCK1, active compounds read low): 0.823
normalized growth (S. cerevisiae deletion strains, locus YJL128C, strain PBS2, active compounds read low): 0.951
normalized growth (S. cerevisiae deletion strains, locus YJL157C, strain FAR1, active compounds read low): 0.936
normalized growth (S. cerevisiae deletion strains, locus YJR016C, strain ILV3, active compounds read low): 0.969
normalized growth (S. cerevisiae deletion strains, locus YJR066W, strain TOR1 (second series), active compounds read low): 0.903
normalized growth (S. cerevisiae deletion strains, locus YJR066W, strain TOR1, active compounds read low): 0.893
normalized growth (S. cerevisiae deletion strains, locus YKL048C, strain ELM1, active compounds read low): 0.975
normalized growth (S. cerevisiae deletion strains, locus YKL067W, strain YNK1, active compounds read low): 0.903
normalized growth (S. cerevisiae deletion strains, locus YKL101W, strain HSL1, active compounds read low): 0.923
normalized growth (S. cerevisiae deletion strains, locus YKL193C, strain SDS22, active compounds read low): 0.966
normalized growth (S. cerevisiae deletion strains, locus YKL203C, strain TOR2, active compounds read low): 0.954
normalized growth (S. cerevisiae deletion strains, locus YLR113W, strain HOG1, active compounds read low): 0.809 (active)
normalized growth (S. cerevisiae deletion strains, locus YLR133W, strain CKI1, active compounds read low): 0.918
normalized growth (S. cerevisiae deletion strains, locus YLR403W, strain SFP1, active compounds read low): 0.918
normalized growth (S. cerevisiae deletion strains, locus YML070W, strain DAK1, active compounds read low): 0.892
normalized growth (S. cerevisiae deletion strains, locus YMR001C, strain CDC5, active compounds read low): 0.973
normalized growth (S. cerevisiae deletion strains, locus YMR205C, strain PFK2 (second series), active compounds read low): 0.919
normalized growth (S. cerevisiae deletion strains, locus YMR277W, strain FCP1, active compounds read low): 0.969
normalized growth (S. cerevisiae deletion strains, locus YNL006W, strain LST8, active compounds read low): 0.974
normalized growth (S. cerevisiae deletion strains, locus YNL020C, strain ARK1, active compounds read low): 0.914
normalized growth (S. cerevisiae deletion strains, locus YNL161W, strain CBK1, active compounds read low): 0.978
normalized growth (S. cerevisiae deletion strains, locus YNL183C, strain NPR1, active compounds read low): 0.849
normalized growth (S. cerevisiae deletion strains, locus YNL207W, strain RIO2, active compounds read low): 0.974
normalized growth (S. cerevisiae deletion strains, locus YNL222W, strain SSU72, active compounds read low): 0.969
normalized growth (S. cerevisiae deletion strains, locus YNL307C, strain MCK1 (second series), active compounds read low): 0.892
normalized growth (S. cerevisiae deletion strains, locus YOL078W, strain AVO1, active compounds read low): 0.978
normalized growth (S. cerevisiae deletion strains, locus YOL136C, strain PFK27, active compounds read low): 0.889
normalized growth (S. cerevisiae deletion strains, locus YOR061W, strain CKA2, active compounds read low): 0.925
normalized growth (S. cerevisiae deletion strains, locus YOR119C, strain RIO1, active compounds read low): 0.998
normalized growth (S. cerevisiae deletion strains, locus YOR231W, strain MKK1, active compounds read low): 0.885
normalized growth (S. cerevisiae deletion strains, locus YOR329C, strain SCD5, active compounds read low): 0.976
normalized growth (S. cerevisiae deletion strains, locus YPL031C, strain PHO85, active compounds read low): 0.897
normalized growth (S. cerevisiae deletion strains, locus YPL153C, strain RAD53, active compounds read low): 0.916
normalized growth (S. cerevisiae deletion strains, locus YPL204W, strain HRR25, active compounds read low): 0.89
normalized growth (S. cerevisiae deletion strains, locus YPL209C, strain IPL1, active compounds read low): 0.976
normalized growth (S. cerevisiae deletion strains, locus YPL256C, strain CLN2, active compounds read low): 0.791 (active)
normalized growth (S. cerevisiae deletion strains, locus YPR025C, strain CCL1, active compounds read low): 0.975
normalized growth (S. cerevisiae deletion strains, locus YPR106W, strain ISR1, active compounds read low): 0.963
normalized growth (S. cerevisiae deletion strains, locus YPR111W, strain DBF20, active compounds read low): 0.954
normalized growth (S. cerevisiae deletion strains, strain NNK1, active compounds read low): 0.951
normalized growth (S. cerevisiae deletion strains, strain TSCII, active compounds read low): 0.976

COc1ccccc1N=C1SCC(=O)N1Cc1ccco1
normalized growth (S. cerevisiae deletion strains, locus YAL013W, strain DEP1, active compounds read low): 0.993
normalized growth (S. cerevisiae deletion strains, locus YBR229C, strain ROT2, active compounds read low): 0.99
normalized growth [1]: 0.983
normalized growth (S. cerevisiae deletion strains, locus YDR150W, strain NUM1, active compounds read low): 0.9
normalized growth (S. cerevisiae deletion strains, locus YEL061C, strain CIN8, active compounds read low): 0.989
normalized growth (S. cerevisiae deletion strains, locus YGR078C, strain PAC10, active compounds read low): 0.981
normalized growth (S. cerevisiae deletion strains, locus YGR229C, strain SMI1, active compounds read low): 1
normalized growth [2]: 0.956
normalized growth (S. cerevisiae deletion strains, locus YHR087W, strain rtc3, active compounds read low): 0.989
normalized growth (S. cerevisiae deletion strains, locus YJR043C, strain POL32, active compounds read low): 0.977
normalized growth (S. cerevisiae deletion strains, locus YJR075W, strain HOC1, active compounds read low): 0.978
normalized growth (S. cerevisiae deletion strains, locus YKL190W, strain CNB1, active compounds read low): 0.997
normalized growth (S. cerevisiae deletion strains, locus YLR039C, strain RIC1, active compounds read low): 0.989
normalized growth (S. cerevisiae deletion strains, locus YLR058C, strain SHM2 (second series), active compounds read low): 0.99
normalized growth (S. cerevisiae deletion strains, locus YLR085C, strain ARP6, active compounds read low): 0.968
normalized growth (S. cerevisiae deletion strains, locus YLR262C, strain YPT6, active compounds read low): 0.998
normalized growth (S. cerevisiae deletion strains, locus YML094W, strain GIM5, active compounds read low): 0.972
normalized growth (S. cerevisiae deletion strains, locus YMR219W, strain ESC1, active compounds read low): 0.989
normalized growth (S. cerevisiae deletion strains, locus YMR263W, strain SAP30, active compounds read low): 0.987
normalized growth (S. cerevisiae deletion strains, locus YNL153C, strain GIM3, active compounds read low): 0.987
normalized growth (S. cerevisiae deletion strains, locus YNL298W, strain CLA4 (second series), active compounds read low): 0.997
normalized growth (S. cerevisiae deletion strains, locus YNL322C, strain KRE1, active compounds read low): 0.985
normalized growth (S. cerevisiae deletion strains, locus YNR030W, strain Alg12, active compounds read low): 0.998
normalized growth (S. cerevisiae deletion strains, locus YOL006C, strain TOP1, active compounds read low): 0.951
normalized growth (S. cerevisiae deletion strains, locus YPL055C, strain LGE1, active compounds read low): 0.969
normalized growth (S. cerevisiae deletion strains, locus YPL241C, strain CIN2, active compounds read low): 1.01
normalized growth (S. cerevisiae deletion strains, locus YPR135W, strain CTF4, active compounds read low): 0.939
normalized growth (S. cerevisiae strains, strain wild type, active compounds read low): 1
